Laboratory results reported in PubChem BioAssay AID1942 (Johns Hopkins Ion Channel Center, 2009).
The campaign covered roughly 2,400 compounds. About 580 (24%) were called active.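 Rule for the calls: active = activity change at or above the mean plus 3 SD of buffer wells without dofetilide, per plate; inactive = the rest.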 Not all results are given here.

molecular target: Potassium voltage-gated channel subfamily KQT member 2 (Rattus norvegicus) (UniProt O88943); assay: KCNQ2 potentiation in CHO cells – cell-based, FluxOR thallium flux, counter-screen for hERG block protector project, confirmation (AID 1942); conditions: FluxOR thallium flux fluorescence, at 10 µM, stronger effect = higher value;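 note: normalized value minus buffer-control mean plus three SD of buffer wells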
Sequence (O88943 whole entry, looked up): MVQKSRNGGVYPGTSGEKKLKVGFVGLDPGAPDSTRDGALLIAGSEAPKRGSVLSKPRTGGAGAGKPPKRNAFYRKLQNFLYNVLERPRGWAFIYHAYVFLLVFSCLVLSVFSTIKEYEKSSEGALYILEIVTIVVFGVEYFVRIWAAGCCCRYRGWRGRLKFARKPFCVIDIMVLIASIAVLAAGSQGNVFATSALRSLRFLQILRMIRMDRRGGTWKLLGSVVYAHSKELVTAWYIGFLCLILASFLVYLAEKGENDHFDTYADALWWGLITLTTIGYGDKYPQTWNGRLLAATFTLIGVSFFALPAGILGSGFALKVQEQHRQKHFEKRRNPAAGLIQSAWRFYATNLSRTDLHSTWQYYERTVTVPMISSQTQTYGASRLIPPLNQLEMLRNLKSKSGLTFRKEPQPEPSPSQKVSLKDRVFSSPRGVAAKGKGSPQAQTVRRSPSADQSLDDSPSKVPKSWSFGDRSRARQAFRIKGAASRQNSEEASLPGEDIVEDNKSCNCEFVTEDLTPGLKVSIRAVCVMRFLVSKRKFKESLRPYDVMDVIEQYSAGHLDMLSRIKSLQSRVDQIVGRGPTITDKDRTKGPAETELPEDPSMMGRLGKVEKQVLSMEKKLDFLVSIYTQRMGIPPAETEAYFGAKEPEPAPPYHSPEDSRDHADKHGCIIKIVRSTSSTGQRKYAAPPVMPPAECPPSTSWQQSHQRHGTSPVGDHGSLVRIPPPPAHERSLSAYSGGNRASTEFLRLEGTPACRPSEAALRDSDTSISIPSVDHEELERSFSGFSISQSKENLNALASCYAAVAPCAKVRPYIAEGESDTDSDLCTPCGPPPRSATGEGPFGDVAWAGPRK

SMILES | activity change, less the hit threshold
Cc1sc2nc(C(C)C)nc(SCC(=O)NCc3ccco3)c2c1C | 10.5% (active)
COc1ccc(-c2nc(=S)c3c([nH]2)Oc2ccc(C)cc2C3)cc1O | -18.3% (inactive)
O=C(N/C(=C/c1ccc2c(c1)OCO2)C(=O)N1CCOCC1)c1cccs1 | -18.2% (inactive)
COc1ccc(C(=O)CC(=O)C(=O)Nc2ccc(C)cc2Cl)cc1 | 10.2% (active)
COc1ccc(NC(=O)CNC(=O)c2cccs2)cc1Cl | -13.7% (inactive)
COC(=O)c1ccc(NN=Nc2ccc(C)cc2)cc1 | -4.6% (inactive)
Cc1ccc(-n2c(C)cc(C(=O)CN3CCOCC3)c2C)cc1 | -12.8% (inactive)
CCCCCCCc1c(O)nc(SCC(=O)O)[nH]c1=O | -8.4% (inactive)
Cc1ccccc1NC(=O)C(=O)NNC(=O)COc1ccc2ccccc2c1 | 33.6% (active)
Cc1ccc(/C(O)=C2\C(=O)C(=O)N(Cc3cccnc3)C2c2ccccc2[N+](=O)[O-])cc1 (stereo not drawn) | -16% (inactive)
CC1CCCCC1n1c(=S)[nH]c2ccccc2c1=O (stereo not drawn) | 6.6% (active)
O=C(O)Cn1cc(CN2CCOCC2)c2ccccc21 | -20.4% (inactive)
CCOC(=O)c1nnn(CC(=O)Nc2ccccc2OC)c1C(=O)OCC | -15.8% (inactive)
COC(=O)c1ccc(C(=O)NC(=S)Nc2nc3c(s2)CCCC3)cc1 | 16% (active)
Cc1nnc(SCC(=O)Nc2nccs2)n1N | -19.4% (inactive)
Cn1sc(NC(=O)c2cccc(Cl)c2)nc1=O | -5.4% (inactive)
Cc1cccc(NC(=O)CN2C(=O)S/C(=C\c3cccn3-c3cccc(C(=O)O)c3)C2=O)c1 | -18.5% (inactive)
CC1CCc2c(sc(NS(=O)(=O)c3ccccc3)c2C(=O)OC(C)C)C1 (stereo not drawn) | 8.2% (active)
O=C(O)CNC(=O)c1ccc(NC(=O)/C(=C/c2ccccc2)NC(=O)c2ccco2)cc1 | -25.9% (inactive)
O=C(NC(=S)N(CCCCO)C1CCCCC1)c1sc2ccccc2c1Cl | 26% (active)
CC1=C(C#N)C(Nc2cc(C)ccn2)(C(F)(F)F)C(=O)N1 (stereo not drawn) | -18.4% (inactive)

SMILES | activity change, less the hit threshold
CCNC(=S)N/N=C1\C(=O)c2cccc3cccc1c23 | -4% (inactive)
O=C(CCC(=O)N1CCN(S(=O)(=O)c2ccccc2)CC1)c1cccs1 | -13.6% (inactive)
S=c1[nH]c(-c2cccs2)cn1-c1ccccc1 | -6.4% (inactive)
C=CCN(CC=C)C(=S)NC(=O)Cc1cccc2ccccc12 | 3.6% (active)
CC12CCC3(CO)COC(c4ccccc4O1)C2C3 (stereo not drawn) | -21.5% (inactive)
Cc1cc(=O)oc2cc(OCC(=O)OCC(=O)NC(C)C)ccc12 | -16.8% (inactive)
Cc1nc(SCC(=O)NCC2CCCO2)c2c3c(sc2n1)CCCC3 (stereo not drawn) | 11.1% (active)
C=CCn1c(SCC(N)=O)nc2scc(-c3ccc(C)o3)c2c1=O | 1.7% (active)
Cc1nc(-c2cc(C#N)c(Sc3ccc(Cl)cc3Cl)nc2C)cs1 | -16.9% (inactive)
CC(=O)Nc1ccc2nc(NC(=O)c3ccc([N+](=O)[O-])o3)sc2c1 | -16.8% (inactive)
CCOC(=O)C1=C(Cn2cnc3ccccc32)NC(=O)NC1c1cc(C)ccc1C (stereo not drawn) | -19.4% (inactive)
O=C1NC2(CCCCCC2)C(=O)N1Cc1ccccc1 | -17.6% (inactive)
COc1cc(C(=O)NCc2ccc(-c3nc4ccccc4o3)cc2)cc(OC)c1OC | -13.9% (inactive)
CN(C)S(=O)(=O)c1cc(NC2CC(=O)N(c3ccc(F)cc3)C2=O)ccc1Cl (stereo not drawn) | -7.3% (inactive)
O=C(CSc1ncnc2c1cnn2-c1ccc(Cl)cc1)NCc1ccc2c(c1)OCO2 | -11.1% (inactive)
CCOC(=O)Cn1cc(C=O)c2ccccc21 | -12.9% (inactive)
COc1ccc(CCn2c(S)nc3ccccc3c2=O)cc1 | -6.5% (inactive)
CCCCCCCC/C=C\CCCCCCCC(=O)O | -1% (inactive)
CC(C)OC(=O)CSc1nnc(C2CCCCC2)n1N | -21.8% (inactive)
Cc1ccc(O)c(C(=O)CC(=O)c2ccccc2Cl)c1 | -13.5% (inactive)
COC(=O)c1ccc(C(=O)NC(=S)Nc2nc3c(s2)CC(C)CC3)cc1 (stereo not drawn) | -11.7% (inactive)

SMILES | activity change, less the hit threshold
CCOc1ccccc1CNC(=O)CNC(=O)c1cccs1 | -20.9% (inactive)
CC(C)c1ccc(NC(=O)C2CC3CCC2C3)cc1 (stereo not drawn) | 21.5% (active)
CCOc1ccc2[nH]c(=O)c(CN(Cc3ccc(C)cc3)C(=O)N3CCCC3)cc2c1 | -12.4% (inactive)
CC(C)C(=O)N(c1ccc(F)cc1)C1C=CS(=O)(=O)C1 (stereo not drawn) | -12.6% (inactive)
CCOC(=O)c1sc(NC(=S)NC(=O)c2cccc(OC)c2)nc1C | 4.7% (active)
CCC(C)N(C(=O)CSc1nnc(NC(C)C)s1)C1CCS(=O)(=O)C1 (stereo not drawn) | -15.4% (inactive)
CC(=O)N1CCc2cc(S(=O)(=O)N3c4ccccc4CC3C)ccc21 (stereo not drawn) | -13.9% (inactive)
CN(C)C(=O)c1ccc(NC(=O)c2cncc(Br)c2)cc1 | -12% (inactive)
C[n+]1ccccc1/C=C/c1ccc(C#N)cc1 | -12.2% (inactive)
CCCn1c(O)c(N=NC(=O)c2ccco2)c2ccccc21 | 86.7% (active)
C=CCSC1=C(C#N)C(c2ccccc2)CC(=O)N1 (stereo not drawn) | -23.3% (inactive)
COC(=O)c1sc(NC(=S)NC(=O)c2ccccc2F)nc1C | 11.7% (active)
Cc1csc(NC(=O)c2cn3ccccc3n2)n1 | -15.1% (inactive)
Cc1ccc(S(=O)(=O)N2CCOCC2)cc1NC(=O)COC(=O)c1cccnc1Cl | -22.8% (inactive)
CCOC(=O)C1=C(C)NC(=O)NC1c1cccc(OC)c1OCc1ccccc1Cl (stereo not drawn) | -15.6% (inactive)
C[C@@H]1CCCCCCCCCCC1=O | -18% (inactive)
O=C(NC(=S)Nc1cccc(Cl)c1N1CCCCC1)c1cccs1 | -12.7% (inactive)
NC(=O)c1cccc(N=Cc2cc(Cl)cc(Cl)c2O)c1 | 28.8% (active)
Cc1ccc(S(=O)(=O)N2C(=O)/C(=C3\SC(=S)NC3=O)c3ccccc32)cc1 | -14.4% (inactive)
COc1ccc(N2CCN(C(=S)Nc3cccc(OC)c3)CC2)cc1 | -8.3% (inactive)
O=c1c2ccccc2[nH]c(=S)n1C1CCCCC1 | -15.1% (inactive)
